# Calb FLC – affects C. albicans growth with fluconazole; C. albicans CaCi-2 (fluconazole-resistant clinical isolate) + fluconazole, Alamar Blue growth, 48 h; growth inhibition, % (test concentration not listed); 300,000 tested, 0.57% active; AID 1979;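 active = growth inhibition above about 58% in most replicates, limit read from the data, passing the limit was not always enough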;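 also: all wells also contain fluconazole at 8 µg/ml as a sub-toxic cotreatment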
# ATG4B inh – inhibitors of human ATG4B cysteine protease; Q9Y4P1; ATG4B cleavage of LC3-PLA2, NBD-HPC fluorescence, 1 h; inhibition, % at 8.33 µM; 340,000 tested, 0.51% active; in the data active = inhibition above about 40%
# Mot1-301 SUMO – inhibitors of SUMOylation pathway: yeast Mot1-301 growth rescue. AID 2716. growth rescue, % at 18.8 µM. S. cerevisiae Mot1-301 growth rescue, ATP luminescence, 38.5C; percent above DMSO median, 100 means doubled. 320,000 tested, 1% active;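 active = every valid replicate shows activation above 250% relative to neutral control wells; inactive = the rest, any valid replicate at or below 250%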
# NadD inh – NadD (S. aureus) enzyme inhibition; inhibition, % at 20 µM; 360,000 tested, 0.78% active; purified NadD enzyme, colorimetric absorbance read-out; in the data active = inhibition above about 26%
# FAS-TE inh – inhibitors of human fatty acid synthase thioesterase domain | inhibition, % at 15 µM | recombinant FAS-TE, OMFH fluorogenic substrate, fluorescence endpoint | P49327 | AID 602261 | 360,000 tested, 0.67% active;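 active = compounds whose normalised, plate-corrected inhibition of enzyme fluorescence in the single-dose primary screen is 50% or more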
# ATG4B conf – ATG4B (human) inhibition, single-dose confirmed | ATG4B protease fluorescent substrate cleavage assay | shares compounds with ATG4B inh | AID 504757 | inhibition, % at 8.33 µM | 320 tested, 92% active; in the data active = inhibition above about 39%
# PLA2 counter – inhibits human PLA2, flagging false ATG4B inhibitors; shares compounds with ATG4B inh; purified PLA2, NBD-C6-HPC fluorescence, 45 min; inhibition, % at 8.33 µM; 1,600 tested, 66% active; AID 588402; in the data active = inhibition above about 50%
# Numbers stand for hits; – = inactive; · = not tested or not shown. Hits are enriched below; roughly 3.1% of the tested compounds scored in any of these assays.
SMILES,Calb FLC,ATG4B inh,Mot1-301 SUMO,NadD inh,FAS-TE inh,PLA2 counter,others
CSc1cccc(NC(=O)C2CCN(S(=O)(=O)c3ccc4c(c3)NC(=O)CO4)CC2)c1,–,–,–,–,–,·,
O=[N+]([O-])c1ccccc1-c1cc(-c2cc(Cl)ccc2O)n[nH]1,–,88.3,–,–,–,84.8,
COc1ccc(O)c(-c2cc(-c3ccccc3[N+](=O)[O-])[nH]n2)c1,–,–,–,–,–,·,
Clc1cccc(Cl)c1CSc1nnc(-c2sccc2-n2cccc2)o1,–,53.0,–,–,–,64.8,
COc1cc(OC)cc(-c2nc3ccccc3c(=O)n2OC(=O)c2ccc(Br)cc2)c1,–,54.9,–,–,–,–,ATG4B conf=–
CCN1CCc2nc3sc(C(=O)N4CCc5ccccc5C4)c(N)c3cc2C1,–,–,–,–,–,·,
Cc1ccc(-n2c(SCC(=O)N/N=C/c3ccccc3OCC(=O)O)nc3ccccc3c2=O)cc1,–,–,–,–,–,·,
CN(C)c1ccc(-c2nnn(Cc3ccccc3Br)n2)cc1,–,41,–,–,–,–,ATG4B conf=66
OCC[C@@H]1C[C@H](O)[C@@H](O)[C@@]2(OCCc3ccccc32)O1,–,–,–,–,–,·,
CC(=O)Nc1ccc(NC(=O)Cn2nc([N+](=O)[O-])c(Br)c2C)cc1,–,–,–,–,–,·,
CCc1nnc(/N=C/c2c(O)n(-c3ccc(Cl)cn3)c(=O)c3ccccc23)s1,–,–,–,–,–,·,
Cc1ccc(NC(=S)Nc2ccc(Cl)c(Cl)c2)c(OC(F)F)c1,–,53,–,–,–,61,
CCn1cc(C(=O)NCc2cccc(C(F)(F)F)c2)c(=O)c2ccc(C)nc21,–,53.5,–,–,–,–,
Oc1c(Br)cc(Br)cc1C=NCc1ccccc1,–,73,–,–,–,71,
O=C(Nc1cccc(N=Cc2cc(Cl)cc(Br)c2O)c1)c1ccco1,–,66.2,–,–,–,56.0,
Brc1ccc2c(c1)C(c1ccc(N3CCOCC3)cc1)=NNC(c1cccs1)=N2,–,65.9,·,–,–,64.5,
Cc1nn(CCC(N)=O)c2nc(-c3cccs3)cc(C(F)(F)F)c12,–,86,–,–,–,84,
O=C(O)c1cccc(N/N=C/c2sc(N3CCOCC3)nc2-c2ccccc2)c1,–,–,–,–,–,·,
Cc1cn([C@H]2C[C@H](O)[C@@H](CNC(=O)[C@H]3CCC(=O)N3)O2)c(=O)[nH]c1=O,·,·,·,–,–,·,
CC1CCN(CC(=O)Nc2ccccc2-c2ccccc2)CC1,–,45.1,–,–,–,68.9,
O=[N+]([O-])c1ccccc1S(=O)(=O)Nc1cccc(-c2ccc(N3CCCC3)nn2)c1,–,–,–,–,–,·,
CC(C)CSC1=NSC2=NC(=O)/C(=C\c3coc4ccccc4c3=O)C(=N)N12,–,50,–,–,–,53,
O=c1c2ccccc2nc(SCc2cn3ccsc3n2)n1-c1ccc(F)cc1,–,74.5,–,–,–,71.4,
CCCCOc1ccc(C(=O)N(CC)CC(=O)NCc2cccs2)cc1,–,–,–,–,–,·,
COc1ccc(-c2cc(C(F)F)n3ncc(C(=O)N4CCc5ccccc54)c3n2)cc1,–,–,–,–,–,·,
SMILES,Calb FLC,ATG4B inh,Mot1-301 SUMO,NadD inh,FAS-TE inh,PLA2 counter,others
O=C(c1ccc2c(=O)n(C3CCCC3)c(=S)[nH]c2c1)N1CCc2ccccc21,–,54,–,–,–,77,
CC(=O)Nc1ccc(N=Nc2ccccc2)cc1[N+](=O)[O-],·,–,·,–,–,·,
CC(C)COc1ccc(CNC(=S)NCc2ccccc2)cc1,–,64,–,–,–,76,
Cc1cccn2c(=O)c3cc(C#N)c(=NC(=O)c4ccco4)n(Cc4ccco4)c3nc12,–,–,–,–,–,·,
CCOC(=O)C1=C(c2ccccc2)NC(SCC(=O)Nc2cccc(C)c2)=C(C#N)C1c1ccco1 (stereo not given),–,48.4,–,–,–,55.0,
O=C(C=Cc1ccccc1)c1cc(Br)ccc1O,·,–,·,–,–,·,
COc1ccc(/C=C2/C(=O)N(c3nc4ccccc4s3)N=C2CSc2ccc(Cl)cc2)cc1,–,56.3,–,73.4,–,–,
CCC1=Nc2cc(C(=O)N3CCCCC3)ccc2Sc2ccc(C)cc21,–,52,–,–,–,57,
Cn1c(=O)c2ncn(CC(=O)Nc3ccc(N4CCOCC4)cc3)c2n(C)c1=O,–,–,–,–,–,·,
O=C(CSc1nnc(-c2ccc(Cl)cc2)o1)N1CCOCC1,–,–,–,–,–,·,
CCOc1c(Cl)cc(CNCC(C)C)cc1OC,–,–,–,–,–,·,
CC(C)c1ccc2nc3sc(C(=O)N4CCc5ccccc5C4)c(N)c3cc2c1,–,52.1,–,–,–,–,ATG4B conf=53.7
Cc1nc2c(C(=O)NCCC(C)C)c[nH]n2c(=O)c1Cc1ccccc1F,85,51,–,30,–,63,
CCn1cc(C(=O)OCC(=O)c2cc(C)n(-c3cccc(C(F)(F)F)c3)c2C)c(=O)c2ccc(C)nc21,–,75.2,–,–,–,67.2,
COc1cc(CCC(=O)N2CCN(S(=O)(=O)c3ccc(C)cc3)CC2)cc(OC)c1OC,·,–,–,–,–,·,
COCCn1c(SCc2cc(C(C)=O)ccc2OC)nc2cc(Cl)ccc2c1=O,–,63.0,–,–,–,63.0,
CCOc1ccc2nc3cc(N=Nc4ccc(N)nc4N)ccc3c(N)c2c1,·,54.2,·,32.1,–,68.8,
CCNc1ccc(C(=O)OCC(=O)N(Cc2ccccc2)C(C)(C)C)cc1[N+](=O)[O-],–,43,–,–,–,–,
NC(=O)c1ccc(OCC(F)(F)C(F)(F)C(F)(F)C(F)(F)C(F)(F)C(F)F)cc1,–,91,–,–,–,92,
O=C(NCc1cccc(F)c1)c1cccc(OC2CCN(C(=O)C3CC3)CC2)c1,–,–,–,–,–,·,
CN(C)C(CNC(=O)CSc1nc2ccccc2c(=O)n1Cc1ccco1)c1ccccc1 (stereo not given),–,–,–,–,–,·,
CCCc1nc(NCCO)c(C#N)c2c1CCCC2,–,–,–,–,–,·,
CC(Oc1ccc(C#N)cc1)C(=O)NC1CCCC1 (stereo not given),·,–,–,–,–,·,
COc1ccc(-n2cccc2/C=C2\C(=N)N3N=C(c4ccco4)SC3=NC2=O)cc1,–,40,–,74,–,–,ATG4B conf=49

# Compound activity from PubChem BioAssay.
